Results from ChEMBL document CHEMBL3433997, “St. Jude Leishmania screening dataset” (2016).

How the values were obtained:
Assay type in all cases: functional
[1] = target: Solute carrier family 2, facilitated glucose transporter member 1 (Homo sapiens) (UniProt P11166); test: ST_JUDE_LEISH: Cytotoxicity at 2uM final concentration against transgenic Leishmania Mexicana promastigotes LmGLUT1 that are glucose transport deficient and complemented with the human glucose transporter GLUT1. Activity is measured by DNA content using SYBR green in vitro
Chain of Solute carrier family 2, facilitated glucose transporter member 1 (Homo sapiens) (P11166 whole entry): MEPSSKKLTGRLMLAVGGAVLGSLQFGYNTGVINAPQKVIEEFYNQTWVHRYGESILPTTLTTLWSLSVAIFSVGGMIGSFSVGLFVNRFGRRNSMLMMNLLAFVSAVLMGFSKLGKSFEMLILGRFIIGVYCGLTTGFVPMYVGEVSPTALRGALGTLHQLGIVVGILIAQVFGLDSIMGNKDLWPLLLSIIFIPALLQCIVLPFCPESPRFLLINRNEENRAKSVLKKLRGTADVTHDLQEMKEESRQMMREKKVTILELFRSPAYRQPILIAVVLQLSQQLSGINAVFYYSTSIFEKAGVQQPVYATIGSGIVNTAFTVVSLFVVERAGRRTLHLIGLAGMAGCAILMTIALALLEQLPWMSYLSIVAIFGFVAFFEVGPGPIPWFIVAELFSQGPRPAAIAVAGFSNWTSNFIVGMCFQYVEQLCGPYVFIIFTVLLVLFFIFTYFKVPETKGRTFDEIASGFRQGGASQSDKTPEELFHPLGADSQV

[2] = target: Hexose transporter 1 (Plasmodium falciparum) (UniProt O97467); test: ST_JUDE_LEISH: Cytotoxicity at 2uM final concentration against transgenic Leishmania Mexicana promastigotes LmPfHT that are glucose transport deficient and complemented with the Plasmodium falciparum hexose transporter. Activity is measured by DNA content using SYBR green in vitro
[3] = target: Glucose transporter (Leishmania mexicana) (UniProt O61059); test: ST_JUDE_LEISH: Cytotoxicity at 2uM final concentration against transgenic Leishmania Mexicana promastigotes LmGT2 that are glucose transport deficient and complemented with the L. Mexicana glucose transporter 2. Activity is measured by DNA content using SYBR green in vitro

Row | Compound | inhibition [1] [%] | inhibition [2] [%] | inhibition [3] [%]
1 | CC(C)S(=O)(=O)N1CCN(Cc2ccc3c(c2)nc(NC(=O)c2ccsc2)n3C[C@H](O)c2ccccc2)CC1 | 2.63 | 1 | -0.17
2 | COc1c(CN2CCOCC2)cccc1-c1cc2c(-c3ccc(C(=O)O)c(C(C)C)c3)ccnc2[nH]1 | 4.23 | 3.17 | 3.15
3 | O=C(Cc1ccc(NC(=O)c2ccc(O)c(-c3cccc([N+](=O)[O-])c3)c2)cc1)NCCN1CCCCC1 | -0.19 | -1.26 | -0.03
4 | Cc1cccc2nc(-c3ccc(-c4cccc(CNCCCNS(C)(=O)=O)c4)cc3)[nH]c12 | 0.32 | 0.24 | -0.36
5 | CCN(CC)CCCN(Cc1ccc(-c2ccc(C(F)(F)F)cc2)cc1)C(=O)Cn1c(SCc2cccc(F)c2F)cc(=O)c2ccccc21 | 2.74 | 2.63 | 2.46
6 | NOCCCOc1ccccc1 | 0.04 | -0.12 | 0.73
7 | COc1ccc(-c2ccc(CN(C)C3CCC(NC(=O)c4cc5ccccc5[nH]4)CC3)cc2)cn1 (stereo unspecified) | -1.44 | -1.14 | -1.54
8 | COc1cc(C)nc2ccc(NC(=O)c3ccc(C(=O)Nc4ccc5nc(C)cc(OC)c5c4)cc3)cc12 | -1.93 | -1.5 | 1.25
9 | O=C(/C=C/c1ccc(Cl)c(Cl)c1)NCCCCCN1CCCC(C(=O)Nc2cccc(Cl)c2)C1 (stereo unspecified) | 3.89 | 2.5 | 1.07
10 | c1ccc(C2CCC(N3CCC(N4CCCC4)CC3)CC2)cc1 (stereo unspecified) | 0.84 | -0.62 | 1.54
11 | Cc1cc(NC2CCN(Cc3ccccc3)CC2)nc(NCCCCc2ccccc2)n1 | 23.4 | 17.5 | 4.87
12 | CNCCNCc1ccc(-c2ccc(-c3nc4cc(C(F)(F)F)ccc4[nH]3)cc2)cc1 | -0.49 | 3.17 | 2.46
13 | Cc1cc(C)cc(-n2c(C)cc(/C=C3\SC(=Nc4ccc(Cl)cc4)NC3=O)c2C)c1 | 5.26 | 7.1 | 1.22
14 | COc1ccc(NC(=O)c2ccc(OCCCCCCCOc3ccc(C(=O)Nc4ccc(OC)c(N5CCN(C)CC5)c4)cc3)cc2)cc1N1CCN(C)CC1 | 0.98 | 0.63 | 1.11
15 | O=C(Nc1cccc(-c2cccc(-c3nc4cc(C(F)(F)F)ccc4[nH]3)c2)c1)c1cccnc1Cl | 0.15 | 0.52 | -2.92
16 | CC1CN(Cc2cccc(-c3ccc(-c4nc5ccccc5[nH]4)cc3)c2)CC(C)O1 (stereo unspecified) | 3.06 | 4.42 | 2.3
17 | C=C(NC(=O)C1CCCCC1)C(=O)OC | -0.71 | 2.29 | 0.41
18 | CCNc1cc(C)nc(Nc2ccc(NC(=O)c3ccccc3)cc2)n1 | 6.94 | 4.8 | 3.79
19 | CC1CCCCN1Cc1cccc(-c2c[nH]c3nc(NC4CCCC4)ncc23)c1 (stereo unspecified) | 10.8 | 6.53 | 6.08
20 | OCCN1CCN(C(=S)NC2CCCCC2)CC1 | -1.08 | -1.56 | -1.81
21 | CN(C(=O)c1nn(-c2ccccn2)c2nccc(-c3cccs3)c12)C1CCCCC1 | 5.01 | 5.58 | 3.33
22 | CN1CCC(N2CCN(Cc3cccc(-c4cccc(-c5nc6ccccc6[nH]5)c4)c3)CC2)CC1 | -4.87 | 0.09 | -3.95
23 | CCCCc1cc(NCC)nc(Nc2cccc(OC)c2)n1 | 38.6 | 27 | 19.1
24 | CC[C@H]1CN(Cc2cccc(O)c2)CC[C@H]1CCCc1ccnc2ccc(O)cc12 | 4.31 | 4.23 | 3.98

Row | Compound | inhibition [1] [%] | inhibition [2] [%] | inhibition [3] [%]
25 | Cc1ccccc1CNc1noc(-c2sccc2Br)n1 | -2.66 | -1.49 | -1.5
26 | CC(C)N(Cc1ccc(-c2ccc(C(F)(F)F)cc2)cc1)C(=O)Cn1c(CCc2cccc(F)c2F)cc(=O)c2ccc(CCCN3CCCCC3)cc21 | 3.56 | 4.4 | 3.61
27 | CC(O)C1CCCCN1C(=O)c1ccc(-c2cccc(-c3nc4cc(F)ccc4[nH]3)c2)cc1 (stereo unspecified) | 3.01 | 2.87 | 3.89
28 | Cc1cc(N2CCC(NS(=O)(=O)c3ccc(F)cc3)CC2)nc(Nc2cccc(C#N)c2)n1 | 39.9 | 46.5 | 41
29 | CON(C)C(=O)[C@@H](CCCCNC(=O)OCc1ccccc1)NC(=O)OC(C)(C)C | -0.81 | -1.84 | -1.83
30 | COc1ccc(NC(=O)c2ccc(-c3nc(-c4cccc(C(F)(F)F)c4)cs3)cc2)cc1N1CCN(C)CC1 | 0.87 | 1.59 | 2.01
31 | COc1ccc(-c2cccc(NC(=O)c3ccc(Cl)cc3)c2)cc1CN1CCNCC1 | 2.69 | 0.49 | -0.7
32 | COc1ccc(Cn2c(Nc3cccc(C(F)(F)F)c3)nc3cc(C(=O)NCCN4CCCC4)cnc32)cc1Cl | 13.2 | 12.9 | 15.6
33 | N#CC1(CCCNCCc2ccc(O)cc2)CCCc2c(O)cccc21 (stereo unspecified) | 14.1 | 12 | 11.7
34 | CC1CCN(c2nc(C(=O)Nc3ccc(F)cc3C(F)(F)F)c(C(C)C)s2)CC1 | 1.3 | 2.16 | 2.29
35 | Nc1nc(-c2ccc3c(Nc4ccc(F)c(Cl)c4)ccnc3c2)cs1 | 3.22 | 4.08 | 3.86
36 | Cn1nc(C(F)(F)F)cc1-c1ccc(C(=O)Nc2ccc3c(c2)CNCC3(C)C)s1 | 4.85 | 0.03 | 2.34
37 | CCn1c(SCc2ccc(F)cc2)nc2sc3c(c2c1=O)CCN(C)C3 | -1.93 | 1.32 | 0.64
38 | COc1ccc(NC(=O)/C=C/c2ccccc2Cl)cc1OCCN1CCC(NCc2cccnc2)CC1 | 3.65 | 2.5 | 1.91
39 | CCCC(C)N(Cc1ccc(C(C)(C)C)cc1)C(=O)c1cccc(C#N)c1 (stereo unspecified) | -1.28 | 0.07 | -1.38
40 | CC(C)(C)Oc1ccc(C[C@@H]2NC3(C(=O)N(Cc4ccc(Cl)c(Cl)c4)c4ccccc43)C3C(=O)N(c4ccc(Br)cc4)C(=O)C32)cc1 (stereo partly specified) | 4.6 | 4.73 | 2.5
41 | CCN(CC)c1ccc(NC(=S)NC2CCN(CCCCCNC(=O)/C=C/c3ccc(Cl)c(Cl)c3)CC2)cc1 | 5.28 | 6.72 | 6.22
42 | CCCC(C)Nc1nc(C)cc(N[C@@H](CC(C)C)C(=O)NCCOc2ccccc2)n1 (stereo partly specified) | 21.4 | 17 | 16.7
43 | CCN(CC)CCCCOc1ccc2c(c1)C(=O)c1cc(OCCCCN(CC)CC)ccc1-2 | 10.2 | 4.61 | 0.2
44 | C=CCn1c(SCC(=O)Nc2cc(Cl)ccc2Cl)nc2sc(C)cc2c1=O | 1.86 | 0.95 | 0.76
45 | Cc1cccc2nc(-c3ccc(-c4cccc(CNCCCNS(C)(=O)=O)c4)s3)[nH]c12 | 0.75 | 2.35 | -2.06
46 | O=C(NCc1ccco1)c1ccc(CN2CCN(C(c3ccccc3)c3ccccc3)CC2)cc1 | 7.85 | 6.41 | 4.79
47 | COc1ccc2nccc([C@@H](O)CN3CCC(NC(=O)/C=C/c4cc([N+](=O)[O-])ccc4OC)CC3)c2c1 | 1.12 | 0.92 | 0.53
48 | COc1ccc(CCN(C)CCCCNC(=O)c2ccc(NC(=O)c3ccc(Cl)cc3)cc2)c(OC)c1 | 1.64 | 2.15 | 2.45

Row | Compound | inhibition [1] [%] | inhibition [2] [%] | inhibition [3] [%]
49 | Cc1ccc(C)c(Cn2c(N3CCC(C(=O)NCc4cccs4)CC3)nc3ccccc32)c1 | 3.18 | 4.2 | -0.43
50 | Nc1nc(N)c2c(ccc3c2ccn3CC2CC2)n1 | 2.11 | 6.17 | 0.91
51 | Cc1c(S(=O)(=O)Nc2ccc3ccn(CCN(C)C)c3c2)sc2ccc(Cl)cc12 | -0.44 | -0.46 | 1.18
52 | CO/C(=C\C=C\c1cc2cc(Cl)c(Cl)cc2[nH]1)C(=O)NCCCNCCN(C)c1ccccc1 | 4.77 | 2.76 | 1.74
53 | CN(C)c1cccc(-c2cnc3ccc(NCc4cccc(Cl)c4)nn23)c1 | 1.27 | 2.01 | 1.77
54 | CC(C)(C)OC(=O)n1cc(C2CCN(CCCC34CCCc5cccc(c53)NC4=O)CC2)c2ccncc21 (stereo unspecified) | -0.89 | -0.01 | 9.45
55 | COc1ccccc1C1CN(Cc2coc3ccccc3c2=O)Cc2ccccc2O1 (stereo unspecified) | 0.38 | 0.56 | 0.45
56 | CON=C1CCC(Cn2ccnc2)(c2ccc(Cl)cc2Cl)CC1 (stereo unspecified) | 7.4 | 2.3 | 4.22
57 | Oc1c(Br)cc2oc3c(c2c1CNCc1ccccc1)CCCC3 | -0.72 | -0.92 | -0.81
58 | COc1ccc(CC2(c3ccc(F)cc3)N=C(N)N(CCCc3cccnc3)C2=O)cc1 (stereo unspecified) | 2.7 | 1.49 | 2.08
59 | O=[N+]([O-])c1cccc(CNC2CCN(Cc3ccc(Cl)c(Cl)c3)CC2)c1 | 7.37 | 4.47 | 7.35
60 | Fc1cc(Cl)ccc1Nc1ccnc2cc(-c3scnc3CNCCN3CCOCC3)ccc12 | 2.02 | 1.16 | 0.33
61 | Cc1cc(Nc2ccc3ccccc3c2)n2ncnc2n1 | -0.63 | -3.58 | -1.18
62 | O=C(N[C@@H](Cc1ccccc1)[C@H](O)CNC1CCCc2ccccc21)c1cc(C2CCCC2)cc(N2CCCC2=O)c1 (stereo partly specified) | -0.02 | 0.77 | -0.94
63 | CN(CCCNCc1ccc2ccccc2c1)CCCNCc1ccc2ccccc2c1 | 12.4 | 13.7 | 3.29
64 | O=C(/C=C/c1ccc(Cl)c(Cl)c1)NCCCCN1CCC(c2c[nH]c3ccccc23)CC1 | -2.39 | 0.39 | -0.01
65 | COCn1ccc2c3c(N)nc(N)nc3ccc21 | 0.07 | 6.21 | 2.32
66 | c1ccc(COc2ccc(COc3ccc(Cn4ccnc4)cc3)cc2)cc1 | 2.93 | 2.15 | 1.02
67 | O=C(NCC1CC1)C1CCN(C(c2ccc(Cl)cc2)c2ccc(Cl)cc2)CC1 | 0.44 | 1.5 | -2.15
68 | CC(Cc1ccc(CNC(=O)NCc2ccc(CC(C)NCCc3cccc(Cl)c3)cc2)cc1)NCCc1cccc(Cl)c1 (stereo unspecified) | 82.9 | 79 | 18.9
69 | CC(C)c1ccc(CN2CCC(CNC(=O)c3cc(-c4cccc(Cl)c4)cs3)C2)cc1 (stereo unspecified) | 1.24 | 3.19 | -0.24
70 | Cc1cc(Cl)c(S(=O)(=O)NC(C)(C)C)cc1OCC(=O)NC1CCCCC1 | -0.97 | 0.93 | 0.34
71 | Cc1cccc2nc(-c3cccc(-c4ccc(NC(=O)Cc5ccccn5)cc4)c3)[nH]c12 | 4.3 | 2.5 | 2.64
72 | N#Cc1ccc2c(c1)CCN(CCC1CCC(NC(=O)c3cc4cccc(Cl)c4[nH]3)CC1)CC2 (stereo unspecified) | 15.5 | 11.7 | 9.05
